# Results reported in PMC11006913.
# Substitutions are numbered along the chain they refer to.
# What was measured:
# Test in all cases: PBM; 200 nM protein, PBS
# Conditions in all cases: dsDNA, one strand shown
# CRX [1] = target: CRX (Homo sapiens, UniProt O43186 26-111)
# VENTX [2] = target: T1, VENTX (Homo sapiens, UniProt O95231 78-163, R121Q)
# T1 sequence: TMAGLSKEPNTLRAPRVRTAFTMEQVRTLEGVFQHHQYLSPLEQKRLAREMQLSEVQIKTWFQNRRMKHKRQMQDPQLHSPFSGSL
# HOXB6 [3] = target: HOXB6 (Homo sapiens, UniProt P17509 132-218, K202E)
# Sequence of HOXB6 (Homo sapiens, UniProt P17509 132-218, K202E) (P17509 132-218 K202E): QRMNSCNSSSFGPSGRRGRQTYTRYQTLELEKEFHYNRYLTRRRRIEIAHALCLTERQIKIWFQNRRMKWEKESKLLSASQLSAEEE
# CRX [4] = target: CRX (Homo sapiens, UniProt O43186 26-111, E42D)
# Sequence of CRX (Homo sapiens, UniProt O43186 26-111, E42D) (O43186 26-111 E42D): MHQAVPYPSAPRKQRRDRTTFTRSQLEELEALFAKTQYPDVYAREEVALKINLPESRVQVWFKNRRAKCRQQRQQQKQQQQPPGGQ
# MSX2 [5] = target: MSX2 (Homo sapiens, UniProt P35548 130-214)
# Sequence of MSX2 (Homo sapiens, UniProt P35548 130-214) (P35548 130-214): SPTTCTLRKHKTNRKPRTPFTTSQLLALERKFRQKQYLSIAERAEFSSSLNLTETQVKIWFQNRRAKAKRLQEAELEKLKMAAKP
# MSX2 [6] = target: MSX2 (Homo sapiens, UniProt P35548 130-214, F161Y)
# Sequence of MSX2 (Homo sapiens, UniProt P35548 130-214, F161Y) (P35548 130-214 F161Y): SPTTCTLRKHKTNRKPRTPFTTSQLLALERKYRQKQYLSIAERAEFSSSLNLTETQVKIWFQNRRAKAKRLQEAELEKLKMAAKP
# CRX [7] = target: CRX (Homo sapiens, UniProt O43186 26-111, R41L)
# Sequence of CRX (Homo sapiens, UniProt O43186 26-111, R41L) (O43186 26-111 R41L): as the sequence (O43186 26-111 E42D) above, with R16L, D17E counted along it
# HOXB6 [8] = target: HOXB6 (Homo sapiens, UniProt P17509 132-218)
# Sequence of HOXB6 (Homo sapiens, UniProt P17509 132-218) (P17509 132-218): as the sequence (P17509 132-218 K202E) above, with E71K counted along it
# HOXA4 [9] = target: HOXA4 (Homo sapiens, UniProt Q00056 201-287, W262R)
# Sequence of HOXA4 (Homo sapiens, UniProt Q00056 201-287, W262R) (Q00056 201-287 W262R): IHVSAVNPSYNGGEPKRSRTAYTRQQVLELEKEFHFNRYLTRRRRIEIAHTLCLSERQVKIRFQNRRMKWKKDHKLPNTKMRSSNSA
# PITX2 = PITX2 (Homo sapiens, UniProt Q99697 72-157)
# HOXA4 [10] = target: HOXA4 (Homo sapiens, UniProt Q00056 201-287)
# Sequence of HOXA4 (Homo sapiens, UniProt Q00056 201-287) (Q00056 201-287): as the sequence (Q00056 201-287 W262R) above, with R62W counted along it
# SIX6 [11] = target: T2, SIX6 (Homo sapiens, UniProt O95475 114-200, L167I)
# T2 sequence: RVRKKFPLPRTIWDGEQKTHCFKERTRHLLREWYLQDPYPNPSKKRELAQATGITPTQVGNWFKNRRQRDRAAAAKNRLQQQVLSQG
# VENTX [12] = target: T3, VENTX (Homo sapiens, UniProt O95231 78-163)
# T3 sequence: T1 sequence with Q44R
# SIX6 [13] = target: T4, SIX6 (Homo sapiens, UniProt O95475 114-200, L143V)
# T4 sequence: T2 sequence with L30V, I54L
# HOXC10 [14] = target: HOXC10 (Homo sapiens, UniProt Q9NYD6 254-340)
# Sequence of HOXC10 (Homo sapiens, UniProt Q9NYD6 254-340) (Q9NYD6 254-340): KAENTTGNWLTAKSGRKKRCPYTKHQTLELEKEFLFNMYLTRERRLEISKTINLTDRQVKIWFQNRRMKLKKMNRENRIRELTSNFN
# SIX6 [15] = target: T5, SIX6 (Homo sapiens, UniProt O95475 114-200, H141N)
# T5 sequence: T2 sequence with H28N, I54L
# SIX6 [16] = target: T6, SIX6 (Homo sapiens, UniProt O95475 114-200, T165P)
# T6 sequence: T2 sequence with T52P, I54L
# VENTX [17] = target: T7, VENTX (Homo sapiens, UniProt O95231 78-163, Y115F)
# T7 sequence: T1 sequence with Y38F, Q44R
# SIX6 [18] = target: T8, SIX6 (Homo sapiens, UniProt O95475 114-200, L167M)
# T8 sequence: T2 sequence with I54M
# SIX6 [19] = target: T9, SIX6 (Homo sapiens, UniProt O95475 114-200, L143M)
# T9 sequence: T2 sequence with L30M, I54L
# SIX6 [20] = target: T10, SIX6 (Homo sapiens, UniProt O95475 114-200, L143I)
# T10 sequence: T2 sequence with L30I, I54L
# SIX6 [21] = target: T11, SIX6 (Homo sapiens, UniProt O95475 114-200, T165G)
# T11 sequence: T2 sequence with T52G, I54L
# SIX6 [22] = target: T12, SIX6 (Homo sapiens, UniProt O95475 114-200, T139Q)
# T12 sequence: T2 sequence with T26Q, I54L
# MSX2 [23] = target: MSX2 (Homo sapiens, UniProt P35548 130-214, R199I)
# Sequence of MSX2 (Homo sapiens, UniProt P35548 130-214, R199I) (P35548 130-214 R199I): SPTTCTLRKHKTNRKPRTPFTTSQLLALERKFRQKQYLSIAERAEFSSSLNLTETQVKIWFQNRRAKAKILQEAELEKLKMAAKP
# SIX6 [24] = target: T13, SIX6 (Homo sapiens, UniProt O95475 114-200, T165A)
# T13 sequence: T2 sequence with T52A, I54L
# HOXC10 [25] = target: HOXC10 (Homo sapiens, UniProt Q9NYD6 254-340, K271E)
# Sequence of HOXC10 (Homo sapiens, UniProt Q9NYD6 254-340, K271E) (Q9NYD6 254-340 K271E): as the sequence (Q9NYD6 254-340) above, with K18E counted along it
# SIX6 [26] = target: T14, SIX6 (Homo sapiens, UniProt O95475 114-200, L167V)
# T14 sequence: T2 sequence with I54V
# SIX6 [27] = target: T15, SIX6 (Homo sapiens, UniProt O95475 114-200)
# T15 sequence: T2 sequence with I54L
# SIX6 [28] = target: T16, SIX6 (Homo sapiens, UniProt O95475 114-200, T165I)
# T16 sequence: T2 sequence with T52I, I54L
# Sequence of CRX (Homo sapiens, UniProt O43186 26-111) (O43186 26-111): as the sequence (O43186 26-111 E42D) above, with D17E counted along it
sequence,measurement,setting,value
CCAGATTA,binding signal,CRX [1],"13 upbm affinity estimate (log intensity, higher = more binding, comparable within an allelic series)"
same,binding signal,VENTX [2],"10 upbm affinity estimate (log intensity, higher = more binding, comparable within an allelic series)"
same,binding signal,HOXB6 [3],"9.66 upbm affinity estimate (log intensity, higher = more binding, comparable within an allelic series)"
same,binding signal,CRX [4],"13 upbm affinity estimate (log intensity, higher = more binding, comparable within an allelic series)"
same,binding signal,MSX2 [5],"11.3 upbm affinity estimate (log intensity, higher = more binding, comparable within an allelic series)"
same,binding signal,MSX2 [6],"11.1 upbm affinity estimate (log intensity, higher = more binding, comparable within an allelic series)"
same,binding signal,CRX [7],"12.7 upbm affinity estimate (log intensity, higher = more binding, comparable within an allelic series)"
same,binding signal,HOXB6 [8],"10.3 upbm affinity estimate (log intensity, higher = more binding, comparable within an allelic series)"
TAATCTGA,binding signal,CRX [1],"12.9 upbm affinity estimate (log intensity, higher = more binding, comparable within an allelic series)"
same,binding signal,VENTX [2],"10.3 upbm affinity estimate (log intensity, higher = more binding, comparable within an allelic series)"
same,binding signal,CRX [4],"12.8 upbm affinity estimate (log intensity, higher = more binding, comparable within an allelic series)"
same,binding signal,CRX [7],"12.6 upbm affinity estimate (log intensity, higher = more binding, comparable within an allelic series)"
GTGGATTA,binding signal,CRX [1],"13.3 upbm affinity estimate (log intensity, higher = more binding, comparable within an allelic series)"
same,binding signal,HOXA4 [9],"10.2 upbm affinity estimate (log intensity, higher = more binding, comparable within an allelic series)"
same,binding signal,CRX [4],"13.3 upbm affinity estimate (log intensity, higher = more binding, comparable within an allelic series)"
same,binding signal,PITX2,"13.2 upbm affinity estimate (log intensity, higher = more binding, comparable within an allelic series)"
same,binding signal,HOXA4 [10],"10.8 upbm affinity estimate (log intensity, higher = more binding, comparable within an allelic series)"
same,binding signal,CRX [7],"13.1 upbm affinity estimate (log intensity, higher = more binding, comparable within an allelic series)"
CTGCTGGC,binding signal,CRX [1],"8.31 upbm affinity estimate (log intensity, higher = more binding, comparable within an allelic series)"
same,binding signal,VENTX [2],"7.75 upbm affinity estimate (log intensity, higher = more binding, comparable within an allelic series)"
same,binding signal,SIX6 [11],"8.86 upbm affinity estimate (log intensity, higher = more binding, comparable within an allelic series)"
same,binding signal,VENTX [12],"7.86 upbm affinity estimate (log intensity, higher = more binding, comparable within an allelic series)"
same,binding signal,SIX6 [13],"8.74 upbm affinity estimate (log intensity, higher = more binding, comparable within an allelic series)"
same,binding signal,HOXC10 [14],"9.92 upbm affinity estimate (log intensity, higher = more binding, comparable within an allelic series)"
same,binding signal,SIX6 [15],"8.87 upbm affinity estimate (log intensity, higher = more binding, comparable within an allelic series)"
same,binding signal,SIX6 [16],"8.81 upbm affinity estimate (log intensity, higher = more binding, comparable within an allelic series)"
same,binding signal,VENTX [17],"7.71 upbm affinity estimate (log intensity, higher = more binding, comparable within an allelic series)"
same,binding signal,SIX6 [18],"8.92 upbm affinity estimate (log intensity, higher = more binding, comparable within an allelic series)"
same,binding signal,SIX6 [19],"8.85 upbm affinity estimate (log intensity, higher = more binding, comparable within an allelic series)"
same,binding signal,SIX6 [20],"8.83 upbm affinity estimate (log intensity, higher = more binding, comparable within an allelic series)"
same,binding signal,SIX6 [21],"8.91 upbm affinity estimate (log intensity, higher = more binding, comparable within an allelic series)"
same,binding signal,SIX6 [22],"8.84 upbm affinity estimate (log intensity, higher = more binding, comparable within an allelic series)"
same,binding signal,CRX [4],"8.3 upbm affinity estimate (log intensity, higher = more binding, comparable within an allelic series)"
same,binding signal,MSX2 [23],"9.25 upbm affinity estimate (log intensity, higher = more binding, comparable within an allelic series)"
same,binding signal,SIX6 [24],"8.81 upbm affinity estimate (log intensity, higher = more binding, comparable within an allelic series)"
same,binding signal,HOXC10 [25],"9.97 upbm affinity estimate (log intensity, higher = more binding, comparable within an allelic series)"
same,binding signal,MSX2 [5],"9.22 upbm affinity estimate (log intensity, higher = more binding, comparable within an allelic series)"
same,binding signal,SIX6 [26],"8.93 upbm affinity estimate (log intensity, higher = more binding, comparable within an allelic series)"
same,binding signal,SIX6 [27],"8.83 upbm affinity estimate (log intensity, higher = more binding, comparable within an allelic series)"
same,binding signal,SIX6 [28],"8.82 upbm affinity estimate (log intensity, higher = more binding, comparable within an allelic series)"
same,binding signal,MSX2 [6],"9.31 upbm affinity estimate (log intensity, higher = more binding, comparable within an allelic series)"
same,binding signal,CRX [7],"8.2 upbm affinity estimate (log intensity, higher = more binding, comparable within an allelic series)"
